From ChEMBL document CHEMBL1157539, “Thousands of chemical starting points for antimalarial lead identification” (Nature, 2010)

Key:
Type in all cases: functional
Plasmodium falciparum [1] = assay: GSK_TCMDC: Inhibition of Plasmodium falciparum 3D7 in whole red blood cells, using parasite LDH activity as an index of growth. Test compounds present at 2uM
Plasmodium falciparum [2] = assay: GSK_TCMDC: Inhibition of Plasmodium falciparum Dd2 in whole red blood cells, using parasite LDH activity as an index of growth. Test compounds present at 2uM
HepG2 = assay: GSK_TCMDC: Percent inhibition of human HepG2 cell line. Test compounds present at 10uM.

Row | Compound | Inhibition (Plasmodium falciparum [1]) | Inhibition (Plasmodium falciparum [2]) | Inhibition (HepG2)
1 | CCC[C@@H]([C@@H](CC1CCCCC1)C(=O)N[C@@H](CCCCNS(C)(=O)=O)C(=O)Nc1nccs1)N(O)C=O | 100% | 74% | 0%
2 | O=C(NC1CCN(Cc2ccccc2)C1)c1ccc(Nc2ccc(Br)cc2)nc1.O=C(O)C(F)(F)F (stereo not given) | 94% | 21% | 19%
3 | Cc1c(C)n(C2CCCCC2)c2ncnc(OC3CCN(CC(=O)NC4CC4)CC3)c12 | 94% | 72% | 21%
4 | Cc1ccccc1C1CCN(C2CCC(NC(=O)/C=C/c3cccc(F)c3F)CC2)CC1 (stereo not given) | 89% | 45% | 57%
5 | Cc1cc(C)c(NC(=O)NC2CCN(CCCCCNC(=O)/C=C/c3ccc(Cl)c(Cl)c3)CC2)c(C)c1 | 100% | 17% | 30%
6 | CC(C)CCNCc1c(O)ccc2ccccc12 | 95% | 51% | 9%
7 | O=C(O)C(F)(F)F.c1ccc(CNCCn2c(-c3ccc4c(c3)CCO4)nc3c(N4CCCC4)cccc32)cc1 | 82% | 85% | 9%
8 | Cc1[nH]cnc1-c1cccc(NC(=O)c2cc3ccccc3s2)c1 | 99% | 48% | 5%
9 | CCCC(C)Nc1nc(C)cc(N[C@@H](CC(C)C)C(=O)NCCc2ccccc2)n1.O=C(O)C(F)(F)F (stereo not given in full) | 96% | 51% | 9%
10 | Cl.Nc1ncnc2occ(-c3ccc(NC(=O)Nc4cc(C(F)(F)F)ccc4F)cc3)c12 [GW770249A] | 99% | 99% | 57%
11 | Cn1cncc1C(=O)Nc1cccc(-c2ccc(-c3nc4ccccc4[nH]3)s2)c1 | 100% | 25% | 0%
12 | O=C(Nc1cccc(CN2CCCN(Cc3cccnc3)CC2)c1)c1cc2ccccc2s1.O=C(O)C(F)(F)F | 92% | 28% | 15%
13 | CCCCCCn1c(Sc2ccc(C#N)c([N+](=O)[O-])c2)nnc1-c1cccs1 | 97% | 60% | 26%
14 | FC(F)(F)c1ccc2c(C=Cc3ccncc3)c[nH]c2c1 | 98% | 76% | 0%
15 | CCc1cn(CCc2ccccc2)c2ccc(C(=O)N[C@@H](Cc3ccccc3)[C@H](O)CNC(C)(C)CCCC(C)C)cc12.O=CO | 98% | 99% | 66%
16 | CCOc1ccc(C(=O)Nc2cc(Br)c3c(c2)CNCC3)cc1C#N.Cl | 97% | 32% | 17%
17 | COc1cc(NC(=O)N2CCOC(CCN3CCC(c4ccccc4)CC3)(c3ccc(Cl)c(Cl)c3)C2)cc(OC)c1 (stereo not given) | 93% | 73% | 12%
18 | CC(C)(C)C(=O)N1CCN(c2ccc([N+](=O)[O-])c(NC3CC3)c2)CC1 | 95% | 97% | 8%
19 | COC(=O)c1cccc(NC(=O)NC2CCN(c3ccnc(Nc4cc(OC)c(OC)c(OC)c4)n3)C2)c1 (stereo not given) | 99% | 68% | 7%
20 | Cc1ccc(-n2cc(CNCCCn3ccnc3)c(-c3cccc(C)c3)n2)cc1 | 99% | 36% | 9%

Row | Compound | Inhibition (Plasmodium falciparum [1]) | Inhibition (Plasmodium falciparum [2]) | Inhibition (HepG2)
21 | NC1=NC(c2ccccc2)(c2ccccc2)C(=O)N1Cc1ccc(-c2ccncc2)cc1.O=CO | 96% | 74% | 20%
22 | Cc1ccc(C2CCN(CCCCNC(=O)c3ccc(NC(=O)c4ccc(Cl)cc4)cc3)CC2)c(OCC2CC2)c1.Cl | 100% | 95% | 63%
23 | CN1CCN(CC(O)CNC(=O)Nc2ccc(Br)cc2)CC1.O=C(O)C(F)(F)F (stereo not given) | 100% | 100% | 5%
24 | CN(C)C(CNC(=O)c1cc(-c2ccncc2)c(-c2ccc(NC(=O)Nc3ccccc3)cc2)o1)c1ccccc1.O=C(O)C(F)(F)F (stereo not given) | 100% | 96% | 19%
25 | N=C(NCc1ccccc1)Nc1nc(-c2ccc(OCCCn3ccnc3)cc2)cs1 | 100% | 55% | 10%
26 | Cc1cc(-c2cnc(N)c(-c3ccc(N4CCN(C)CC4)cc3)c2)cc(C)c1O | 100% | 99% | 3%
27 | Cc1[nH]c(C)c(-c2ccc(OCCSc3ccncc3)cc2)c(=O)c1Br | 95% | 95% | 0%
28 | Clc1cc(Cl)c2c(c1)C(NCCCNc1nc3ccccc3[nH]1)CCO2 (stereo not given) | 100% | 31% | 28%
29 | Cc1cc(NC(=O)NCCN2CCC(NS(=O)(=O)c3ccc(Br)cc3)C2)c2ccccc2n1.O=C(O)C(F)(F)F (stereo not given) | 99% | 51% | 9%
30 | CO/C(=C\C=C\c1cc2cc(Cl)c(Cl)cc2[nH]1)C(=O)NC1CCN(CCNc2ccccc2)CC1 | 100% | 98% | 60%
31 | CCCCCN1CCC(NS(=O)(=O)c2ccc(C(=O)Nc3cccc(C(F)(F)F)c3)cc2)C1.O=C(O)C(F)(F)F (stereo not given) | 94% | 0% | 14%
32 | CN1CCN(c2ccc(-c3cccc(NC(=O)c4cccc(Cl)c4)c3)nn2)CC1 | 94% | 37% | 5%
33 | CS(=O)(=O)c1ccc(-c2cnc(N)c(-c3cccc(CO)c3)c2)cc1 | 98% | 51% | 0%
34 | CCC[C@@H]([C@@H](CC(C)C)C(=O)N[C@@H](CCCNc1nccc(C(F)(F)F)n1)C(=O)Nc1nccs1)N(O)C=O | 99% | 98% | 0%
35 | O=C(NC1CCN(Cc2ccccc2)CC1)c1ccc(-c2nc3cc(Cl)c(F)cc3[nH]2)s1 | 100% | 99% | 28%
36 | N#Cc1cccc(CN2CCCN(c3ccc(NC(=O)c4cccs4)cc3)CC2)c1.O=C(O)C(F)(F)F | 96% | 95% | 0%
37 | CC(=O)Nc1ccc(CN2CCc3ccc(NS(=O)(=O)c4cccc(OCc5ccc(Cl)cc5)c4)cc3CC2)s1 | 93% | 7% | 23%
38 | CC(=O)Nc1cc(C(=O)Nc2ccc(C3=NCCN3)cc2)ccc1C(=O)Nc1ccc(C2=NCCN2)cc1.Cl | 96% | 92% | 12%
39 | CC(CCCCOCCc1ccccc1)NCC(O)c1cc(Cl)c(N)c(Cl)c1 (stereo not given) | 96% | 95% | 0%
40 | CC(=O)Nc1ccc(-c2nc3ccc(-c4nc5ccc(NC(C)=O)cc5[nH]4)cc3[nH]2)cc1 | 99% | 99% | 0%

Row | Compound | Inhibition (Plasmodium falciparum [1]) | Inhibition (Plasmodium falciparum [2]) | Inhibition (HepG2)
41 | O=C(Nc1ccc(-c2ccc(-c3nc4ccccc4[nH]3)s2)cc1)Nc1ccc(F)c(F)c1F | 99% | 97% | 57%
42 | O=C(/C=C/c1ccc(Cl)c(Cl)c1)NCCCCN1CCC(c2c[nH]c3ccccc23)CC1 | 91% | 11% | 57%
43 | Cc1cc(N[C@@H](CC(C)C)C(=O)Nc2ccccc2)nc(Nc2ccccc2)n1.O=C(O)C(F)(F)F | 99% | 93% | 0%
44 | COc1ccc(-c2ccc(CNCc3ccccc3)cc2)cc1S(=O)(=O)NCCN1CCCC1.O=C(O)C(F)(F)F | 100% | 76% | 36%
45 | CNC(=O)c1cnc(Nc2ccc(OCC(O)CN(C)C)cc2)nc1Nc1cccc(OC(C)C)c1.O=C(O)C(F)(F)F (stereo not given) | 100% | 100% | 21%
46 | COc1cc(OC)c(NC(=O)C2c3ccccc3C(=O)N(C)C2c2cccs2)cc1Cl (stereo not given) | 99% | 52% | 4%
47 | COc1c(C2CCN(CCCCNC(=O)c3cc(-c4ccc(Cl)cc4)sc3C)CC2)ccc2c1CCCC2 | 100% | 65% | 61%
48 | CCc1cn2c3c(cc(C(=O)N[C@@H](Cc4ccccc4)[C@H](O)CNCc4ccccc4C)cc13)N(C)S(=O)(=O)CC2.O=CO | 98% | 98% | 3%
49 | COc1ccc(NC(=O)c2cc(-c3ccc(NC(C)=O)cc3)cnc2N)cc1 | 98% | 5% | 10%
50 | CN1CCN(c2nsc3ccc(-c4ccc(NC(=O)Nc5cc(C(F)(F)F)ccc5F)cc4)cc23)CC1.O=C(O)C(F)(F)F | 99% | 64% | 100%
51 | COc1ccc(NC(=O)[C@H](Cc2ccccc2)Nc2cc(C)nc(NCCc3cccnc3)n2)cc1.O=C(O)C(F)(F)F | 98% | 5% | 11%
52 | O=C(NCCNc1ccnc(Nc2ccc(F)cc2)n1)Nc1ccccc1F | 93% | 4% | 22%
53 | Cc1noc(C)c1-c1cccc(CNCc2cccc(-c3cccc(-c4nc5cc(C(F)(F)F)ccc5[nH]4)c3)c2)c1.O=C(O)C(F)(F)F | 100% | 95% | 18%
54 | O=C(Nc1cc(Cl)c(Cl)cc1NC(=O)c1cccc(-c2ccccc2)c1O)c1cccc(-c2ccccc2)c1O | 100% | 100% | 79%
55 | O=C(NCCN1CCOCC1)c1ccc(O)c(-c2cccc(C(F)(F)F)c2)c1 | 95% | 48% | 0%
56 | COc1ccccc1-c1csc(C(=O)NC2CCCCN(Cc3ccc(C(C)(C)C)cc3)C2)c1.O=C(O)C(F)(F)F (stereo not given) | 99% | 8% | 13%
57 | Cc1cc(NCCCCCCN)nc(Nc2ccc(Cl)cc2)n1 | 100% | 26% | 25%
58 | CC(C)c1ccc(NC(=O)Nc2ccc(Cn3ncc(N4CCCNCC4)c(Cl)c3=O)cc2)cc1.O=C(O)C(F)(F)F | 85% | 27% | 11%
59 | CC(=O)c1ccc(S(=O)(=O)N2CCC(C(=O)Nc3ccccc3N3CCCC3)CC2)cc1 | 95% | 99% | 0%
60 | CC1CC(C)CN(CC(O)CNC(=O)Nc2ccc(Br)cc2)C1.O=C(O)C(F)(F)F (stereo not given) | 94% | 44% | 13%
